Screening results: PubChem, University of Kansas High Throughput Screening Laboratory
The full list was thinned out, with hits kept by preference.
Pf apPOL block: Pf-apPOL inhibitors, biochemical, fluorescence. Plasmodium falciparum apicoplast DNA polymerase (apPOL). Recombinant Pf-apPOL, molecular beacon fluorescence, 1.5 h. inhibition, % at 10 µM. 210,000 tested, 0.25% active
mHTT-CaM PPI inh: mutant huntingtin-calmodulin interaction inhibitors – biochemical, AlphaScreen, primary screen; P42858; AlphaScreen His-mHTT/GST-CaM binding, luminescence; inhibition, % at 15 µM; 190,000 tested, 3.6% active; AID 1671202, 2021;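 also: 0% = both proteins with DMSO and 100% = one protein alone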
Active calls of the source: *. Rule as the data show it: active = inhibition above about 50%; inactive = the rest.

Results for O=C(Nc1ccc(F)c(F)c1)c1ccc(N2CCCCC2c2cccnc2)c([N+](=O)[O-])c1 (stereo not drawn) ?
Pf apPOL block: -4; mHTT-CaM PPI inh: 38

How did CC(C)CC(=O)Nc1nnc2ccccn12 do in these assays?
Pf apPOL block: -6; mHTT-CaM PPI inh: 10

What do the screens show for `CCCCNC(=O)OCCCN1CCC2(CCC(c3ccccc3)CC2)C1=O` (stereo not drawn)?
Pf apPOL block: -6; mHTT-CaM PPI inh: 10

Results for Cc1ccc2[nH]cc(CCN3CC(C(=O)Nc4nnc(C)s4)CC3=O)c2c1 (stereo not drawn) ?
Pf apPOL block: -2; mHTT-CaM PPI inh: 2

How did O=C(c1ccsc1)N1CCN(CCNS(=O)(=O)C2CC2)CC1 do in these assays?
Pf apPOL block: -2; mHTT-CaM PPI inh: -4

Results for O=C(NC1CC1)c1cccc(OCC2CCCN(C(=O)c3ccc(C(F)(F)F)cc3)C2)c1 (stereo not drawn) ?
Pf apPOL block: 2; mHTT-CaM PPI inh: 17

Results for O=S(=O)(NC1CCCC1)c1cccs1 ?
Pf apPOL block: -3; mHTT-CaM PPI inh: -2

Results for CN(C)c1ccc(CNC(=O)C2CCN(c3cc(N4CCCCC4)ncn3)CC2)cc1 ?
Pf apPOL block: 4; mHTT-CaM PPI inh: 10

How did COc1ccc(C2=N/C(=C\C=C\c3ccccc3)C(=O)O2)cc1OC do in these assays?
Pf apPOL block: 0; mHTT-CaM PPI inh: 41

What do the screens show for `O=C(/C=C/c1ccccc1)Nc1c2c(nn1-c1cccc(Cl)c1)CSC2`?
Pf apPOL block: -3; mHTT-CaM PPI inh: 53*

How did Cc1ccc(-c2c(C(=O)NCCN3CCN(c4ccccc4)CC3)oc(=O)c3ccccc23)cc1 do in these assays?
Pf apPOL block: -1; mHTT-CaM PPI inh: 54*

Results for O=C(NC(Nc1ccc(Cl)c(Cl)c1)C(=O)c1ccccc1)c1cccs1 (stereo not drawn) ?
Pf apPOL block: -7; mHTT-CaM PPI inh: 90*

How did CC(=O)N(C)c1ccc(N=Cc2cc3c(cc2[N+](=O)[O-])OCO3)cc1 do in these assays?
Pf apPOL block: 13; mHTT-CaM PPI inh: 31

Results for COc1cc2c(cc1OC)C1(CCCC1)CN=C2c1ccc([N+](=O)[O-])cc1 ?
Pf apPOL block: -2; mHTT-CaM PPI inh: 12

What do the screens show for `O=C(Nc1nc2c(s1)CN(C(=O)c1cc(C3CC3)on1)CC2)c1ccco1`?
Pf apPOL block: -2; mHTT-CaM PPI inh: -10

Results for CN1CCN(C(=O)NC2(C(F)(F)F)Oc3ccccc3O2)CC1 ?
Pf apPOL block: -11; mHTT-CaM PPI inh: 1

Results for COc1ccccc1N1CCN(C(=O)COc2cc(C)c(Br)c(C)c2)CC1 ?
Pf apPOL block: -5; mHTT-CaM PPI inh: 56*

What do the screens show for `CCc1ccccc1N(CC(=O)Nc1ccc(F)cc1F)S(=O)(=O)c1ccccc1`?
Pf apPOL block: -8; mHTT-CaM PPI inh: 81*

How did COc1cc(OC)cc(C2=N/C(=C\c3sccc3C)C(=O)O2)c1 do in these assays?
Pf apPOL block: 2; mHTT-CaM PPI inh: 39

What do the screens show for `CCCCC(=O)N1C/C=C\C(c2ccc(OC)cc2)N(Cc2ccc(F)cc2)C(=O)[C@@H]1Cc1ccccc1` (stereo partly drawn)?
Pf apPOL block: 0; mHTT-CaM PPI inh: 47

Results for CCNC(=O)C1CC(=O)N(CCc2c[nH]c3ccc(Cl)cc23)C1 (stereo not drawn) ?
Pf apPOL block: -2; mHTT-CaM PPI inh: 5

How did CC(C)n1cnnc1C1CCN(Cc2cn[nH]c2-c2cccs2)CC1 do in these assays?
Pf apPOL block: -2; mHTT-CaM PPI inh: -2

What do the screens show for `Cc1ccc(Nc2nc(-c3ccc4c(c3)OCO4)cs2)nc1`?
Pf apPOL block: -2; mHTT-CaM PPI inh: 8

How did CCOc1cccc2c1OC(c1ccc(F)c(F)c1)N1N=C(c3ccco3)CC21 (stereo not drawn) do in these assays?
Pf apPOL block: -29; mHTT-CaM PPI inh: 14

What do the screens show for `COc1cc(C(Nc2cc(C)ccn2)c2ccc3ccc(C)nc3c2O)cc(OC)c1OC` (stereo not drawn)?
Pf apPOL block: 2; mHTT-CaM PPI inh: 89*

How did COc1nc(-c2ccccc2)c2cc(Br)ccc2n1 do in these assays?
Pf apPOL block: -3; mHTT-CaM PPI inh: -8

How did CCNC(=O)N1CCCC(c2cccc(C(=O)NCc3ccc(N(C)C)cc3)c2)C1 (stereo not drawn) do in these assays?
Pf apPOL block: -4; mHTT-CaM PPI inh: 54*

Results for O=C(CCC1CCCN(c2cc(NC3CC3)ncn2)C1)NCCN1CCCCC1 (stereo not drawn) ?
Pf apPOL block: 0; mHTT-CaM PPI inh: 12

How did COc1cc(C=CC(=O)c2c(-c3ccccc3)c3cc(Cl)ccc3[nH]c2=O)cc(OC)c1OC do in these assays?
Pf apPOL block: 1; mHTT-CaM PPI inh: 100*

Results for O=[N+]([O-])c1ccc(C=NO)s1 ?
Pf apPOL block: 4

Results for COc1ccc(C2Oc3c(cc(Br)cc3OC)C=C2[N+](=O)[O-])cc1OC (stereo not drawn) ?
Pf apPOL block: -3; mHTT-CaM PPI inh: 72*

Results for O=C1C(Nc2ccc(F)c(F)c2)=C(N2CCOCC2)C(=O)c2ccccc21 ?
Pf apPOL block: -10; mHTT-CaM PPI inh: 32

Results for COCCN1CCC(N2CCCN(C(=O)c3cccc(Cl)c3)CC2)C1=O (stereo not drawn) ?
Pf apPOL block: -2; mHTT-CaM PPI inh: 2

How did COc1ccc(C(NC(=O)C(C)C)c2ccc3cccnc3c2O)cc1OC (stereo not drawn) do in these assays?
Pf apPOL block: 3; mHTT-CaM PPI inh: 100*

Results for COc1ccc(NC(=O)Cn2c(-c3ccccc3F)nc3ccccc3c2=O)cc1OC ?
Pf apPOL block: -1; mHTT-CaM PPI inh: 1

How did O=C(Oc1ccc2c(=O)c(-c3ccccc3)coc2c1)c1ccc2c(c1)OCO2 do in these assays?
Pf apPOL block: 7; mHTT-CaM PPI inh: -8

What do the screens show for `Cc1ccc(-c2cncc(C(=O)Nc3ccc(F)c(Cl)c3)c2)cc1`?
Pf apPOL block: -3; mHTT-CaM PPI inh: -9

Results for Cc1ccnc(NC(c2cccnc2)c2ccc3ccc(C)nc3c2O)c1 (stereo not drawn) ?
Pf apPOL block: -6; mHTT-CaM PPI inh: 76*

What do the screens show for `CC(C)C[C@@H](COCc1ccc(Cl)cc1)N1CCN(C(=O)c2ccc(C(F)(F)F)cc2)CCC1=O`?
Pf apPOL block: -1; mHTT-CaM PPI inh: 99*

What do the screens show for `COc1cc(C(=O)Nc2c3c(nn2-c2ccc(Cl)cc2)CSC3)cc(OC)c1OC`?
Pf apPOL block: 1; mHTT-CaM PPI inh: 3

How did O=C(O)c1cc(N2C(=O)C=CC2=O)ccc1Cl do in these assays?
Pf apPOL block: 55*

Results for c1cnc(-c2n[nH]c(C3CCCNC3)n2)cn1 (stereo not drawn) ?
Pf apPOL block: -5; mHTT-CaM PPI inh: 72*

How did O=C(NC(c1ccccc1)c1ccc2cccnc2c1O)c1ccccc1 (stereo not drawn) do in these assays?
Pf apPOL block: 2; mHTT-CaM PPI inh: 100*

How did COc1cccc(OC)c1OCC(O)CSc1ccccn1 (stereo not drawn) do in these assays?
Pf apPOL block: -6; mHTT-CaM PPI inh: -10

What do the screens show for `O=C(Cn1[nH]c2c(cnc3ccc(Cl)cc32)c1=O)Nc1cccc(Cl)c1`?
Pf apPOL block: 0; mHTT-CaM PPI inh: 21
